Bioassay records: PubChem BioAssay, National Center for Advancing Translational Sciences (NCATS)
Pf growth 96h: inhibits malaria parasite growth, 96 h; Potency, µM (doses to about 28.7 µM), hits mostly inhibitors; 320,000 tested, 6.9% active; P. falciparum luciferase reporter growth, 96 h
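Erythrocytes infected with luciferase-expressing P. falciparum were dispensed at 2% hematocrit and 0.05% parasitemia (final), then incubated with compounds 96 hours at 37 C in 5% CO2. Luminescence after detection reagent addition reported growth.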
VACV mCherry inh: vaccinia inhibition (mCherry reporter) | Potency, µM (highest dose often 36.5 µM), most hits filed as inhibitors | Vaccinia virus mCherry reporter infection, fluorescence | AID 720579 | 310,000 tested, 0.63% active; calls by dose curve; tested in A549 cells; also: nearly all actives have a fitted effect of over 35% in size
NS1 function inh: inhibitors of influenza NS1 protein function; AID 2326; 270,000 tested, 0.4% active; Potency, µM (titrated, usually from 46.1 µM); calls by dose curve; also: actives are rising curves; nearly all actives have a fitted effect of over 50% in size
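OD600 was taken as the measure of yeast growth restored by compound in an NS1-expressing S. cerevisiae strain. Cells had been washed out of glucose medium and diluted 1:100 into galactose -URA medium, pH 6.0.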
HCV inh: blocks hepatitis C virus; 340,000 tested, 3.4% active; Potency, µM (doses to about 41.8 µM), usual class: inhibitors; Huh7.5.1 HCVcc-Cre infection, luciferase reporter, 44 h
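1,000 cells/well; 4 h culture; + compound; + HCVcc-Cre (~0.5 moi); 44 h; luciferase substrate, RT 15 min; read 15 sec.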
VACV Venus inh: vaccinia inhibition (Venus reporter); Vaccinia virus Venus reporter expression, fluorescence; Potency, µM (top dose mostly 36.5 µM), usual class: inhibitors; 330,000 tested, 0.46% active; calls by dose curve; tested in A549 cells; also: nearly all actives have a fitted effect of over 30% in size
Pf growth 48h: P. falciparum growth inhibition at 48 hours (one generation); P. falciparum luciferase growth in erythrocytes, 48 h; Potency, µM (highest dose often 28.7 µM), actives largely listed as inhibitors; 310,000 tested, 5.9% active
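A one-generation exposure of luciferase-tagged malaria parasites in RPMI 1640/Albumax erythrocyte culture, 37 C and 5% CO2. Inhibition is inferred from decreased luminescence after adding detection reagent.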
Hits are given with their value; n = inactive; u = inconclusive; x = no result shown; [ ] = remark or other dose. Sampled rows, rich in hits. Any-hit rate of the full collection: about 11%. Unless noted, calls follow the shape of the dose curve; as a rule, active = well fitted inhibition curve with a large enough effect; inconclusive = small, poorly fitted or top-dose-only effect, or another doubt; inactive = no such curve, though single readings can be large or run the other way.

SMILES	Pf growth 96h	VACV mCherry inh	NS1 function inh	HCV inh	VACV Venus inh	Pf growth 48h
O=C(N[C@@H]1C/C=C\C[C@@H](CC(=O)N(CCO)Cc2ccccc2)C(=O)NCCOC1=O)OCC1c2ccccc2-c2ccccc21	x	n	x	n	n	x
C=CCOc1ccccc1CN1CCCC(CCC(=O)N(C)CCc2ccccn2)C1 (stereo not drawn)	12µM	n	n	n	n	n
Nc1c(Cl)ncnc1N/N=C/c1ccc2ccccc2n1	3.7µM	2.82µM	n	3.98µM	u	u
CC(=O)c1cc(-c2ccccc2)[nH]c1N1CCOCC1	u	n	n	n	n	x
COc1ccccc1NS(=O)(=O)c1cc(NC(=O)C(C)(C)C)ccc1N1CCOCC1	u	n	x	u	n	u
COc1ccccc1OCC(=O)Nc1cc(C)ccc1NC(=O)c1ccco1	10.4µM	n	n	n	n	u
CCN(CC(=O)Nc1ccc(NC(C)=O)cc1)C(=O)/C=C/c1ccc(S(=O)(=O)N2CCCCCC2)cc1	4.65µM	n	n	n	n	3.29µM
COc1ccc(C(CNC(=O)c2cc3ccccc3cc2O)N2CCOCC2)cc1 (stereo not drawn)	10µM	n	x	n	n	9.3µM
COc1ccc(NC(=O)c2cccs2)cc1NC(=O)c1ccco1	n	n	n	u	n	n
CC(=O)Nc1cccc(NS(=O)(=O)Cc2ccc(Cl)cc2)c1	15µM	n	n	n	n	n
C=CCN1C(=O)c2ccccc2NC1c1ccc(Br)s1 (stereo not drawn)	10.4µM	u	n	n	n	13.1µM
O=C(Nc1ccccn1)c1ccc(C(=O)c2ccccc2)cc1	n	n	x	n	n	n
O=C(Oc1c(CN2CCOCC2)cc(Cl)c2cccnc12)c1ccccc1Br	10µM	x	n	u	x	1.9µM
O=C(CS(=O)CC(=O)N(c1ccccc1)C(C(=O)NC1CCCCC1)c1ccco1)Nc1ccc(F)cc1 (stereo not drawn)	7.38µM	n	n	n	n	u
O=C(Nc1ccc(-c2nnc3n2CCCCC3)cc1)c1cc2ccccc2o1	u	n	n	n	n	u
CCCCNc1c(N)n(CC(C)C)c(=O)[nH]c1=O	n	x	x	n	x	15µM
COc1ccc(CC(=O)Nc2nc(C)cs2)cc1	u	n	x	n	n	n
COc1ccc(CNC(=O)Cn2nc(C(F)(F)F)c(Br)c2C)cc1	n	x	n	n	x	n
CCc1noc(C)c1C(=O)Nc1nc(-c2ccc(OC)cc2OC)cs1	2.33µM	n	x	u	n	2.33µM
CCOc1ccc(S(=O)(=O)N2CCOCC2)cc1NC(=O)C1CSC2(C)CCC(=O)N12 (stereo not drawn)	n	n	x	n	n	n
COc1cc(CNCCSc2nnnn2C)cc(Br)c1OCc1ccc(F)cc1	x	x	n	10µM	u	u
O=C(CSc1nccn1-c1cccc(Cl)c1)NC1CCCC1	n	n	n	n	n	n
O=C(c1ccc2c(c1)OCO2)N1CCC2(CC1)Oc1ccc(Cl)cc1C(=O)C21CC(c2ccccc2)=NO1 (stereo not drawn)	13.1µM	n	n	n	n	11.7µM
CC(=O)c1ccc(NC(=O)CSc2nc(C3CC3)nc3ccccc23)cc1	n	u	n	n	n	u
CCS(=O)(=O)c1ccc2oc(SCC(=O)c3ccco3)nc2c1	u	x	n	n	n	u
SMILES	Pf growth 96h	VACV mCherry inh	NS1 function inh	HCV inh	VACV Venus inh	Pf growth 48h
Cn1cccc1C(=S)N=P(C1CCCCC1)(N1CCOCC1)N1CCOCC1	8.3µM	n	n	n	n	x
COc1ccccc1NS(=O)(=O)c1cc(NC(=O)Nc2ccccc2)ccc1N1CCCCC1	1.5µM	n	u	u	n	2.6µM
Cc1ccc(Nc2ccc(-n3ccnc3)nn2)cc1C	10µM	x	n	n	u	u
CCOC(=O)c1cc(-c2ccc(F)cc2)n(CCC(=O)NC2CCN(Cc3ccccc3)CC2)c1C	u	x	x	3.98µM	x	u
CCOC(=O)c1cccc2c1N[C@@H](c1ccc(F)cc1)[C@H]1CC=C[C@@H]21	x	n	x	x	n	x
COc1cc(OC)c(NS(=O)(=O)c2ccc3c(c2)NC(=O)CCS3)cc1Cl	x	n	x	x	n	x
NC(=S)N/N=C/c1ccccc1OC(=O)c1cc2ccccc2oc1=O	0.59µM	x	n	n	x	0.33µM
CC(C)C[C@@H]1COc2cc(N3CCSCC3)ccc2S(=O)(=O)N1	x	n	x	x	n	x
Cc1ccc(S(=O)(=O)N[C@@H](C)C(=O)N2CCC(C(=O)N3CCC[C@H]3C(=O)O)CC2)cc1	x	x	n	n	n	n
S=C(Nc1cc(Cl)cc(Cl)c1)NC1CCN(Cc2ccccc2)CC1	u	x	n	10µM	x	5.9µM
Cc1cccc(NC(=O)c2cccc(N3C(=O)C4CCC(C)CC4C3=O)c2)c1C (stereo not drawn)	n	n	n	n	n	n
O=C(N1CCCCC1)C1(S(=O)(=O)c2ccccc2)CC=CC1	n	n	n	n	n	n
Cc1cnc(C(=O)N2CCCC(N3CCN(c4cccc(C(F)(F)F)c4)CC3)C2)cn1 (stereo not drawn)	u	u	n	n	n	u
CCc1noc(C)c1C(=O)Nc1cc(S(=O)(=O)N(CC)CC)ccc1N1CCCC1	n	n	x	n[8.37 µM]	n	n
CC(NC(=O)c1ccccc1F)c1nnc(SCC(=O)N2CCN(c3ccccc3)CC2)n1C (stereo not drawn)	u	n	n	n	n	n
Cc1ccc(OCC(=O)NC2CC(C)(C)NC(C)(C)C2)c(C)c1	n	n	n	n	n	n
NS(=O)(=O)c1ccc(CNC(=O)C2CCCCC2)cc1	x	x	n	n	x	n
Cc1nn(Cc2ccc(Cl)cc2)c(C)c1NC(=O)c1cc(-c2ccc3c(c2)OCO3)on1	u	x	n	32µM	x	n
CCn1cc(C(=O)N2CCc3ccccc3C2)c(=O)c2cc(S(=O)(=O)N3CCCCC3)ccc21	n	x	n	x	x	u
Cc1c(-c2ccccc2)nc2ccccc2c1C(=O)OCC(=O)Nc1ncc(C(F)(F)F)cc1Cl	n	n	u	n	n	u
CC1(C)Cc2c(c(N3CCOCC3)nc3sc(C(=O)Nc4ccc(Cl)cc4)c(N)c23)CO1	u	n	n	n	n	u
CCOC(=O)c1ccccc1NC(=O)CCOc1ccccc1	x	n	x	x	n	x
CCOC(=O)c1sc(=S)n(-c2ccccc2)c1SC	13µM	x	n	u	x	12µM
O=C(CSc1nccn1-c1ccccc1)c1ccc(Cl)cc1	n	x	n	n	n	n
CCCCOc1ccc(-c2cc(C(=O)NNC(=S)NCC)c3ccccc3n2)cc1	x	x	n	11µM	x	u
SMILES	Pf growth 96h	VACV mCherry inh	NS1 function inh	HCV inh	VACV Venus inh	Pf growth 48h
Nc1c(C(=O)Nc2ccc(F)cc2)nnn1-c1cccc(C(F)(F)F)c1	9.28µM	n	x	n	n	n
CC(=O)c1cccc(Nc2nc(-c3ccccc3)cs2)c1	u	n	n	2.51µM	u	n
CC(Oc1ccccc1)C(=O)N1CCCc2ccccc21 (stereo not drawn)	x	x	n	n	x	n
O=C(CC(Cc1ccccc1)C(=O)O)Nc1ccc(F)cc1 (stereo not drawn)	2.33µM	x	n	u	x	n
COc1ccccc1N1CCN(C(=O)Cn2c(=O)n3nc(-c4ccc(C)cc4)nc3c3ccccc32)CC1	x	n	x	x	n	x
CCCn1c(=O)c2c(nc3n2CCCN3CCc2ccccc2)n(C)c1=O	u	n	n	n	n	u
CCO[C@@H]1OC(C(=O)N2CCN(Cc3ccccc3)CC2)=C[C@H](c2csc3ccccc23)[C@H]1CCCO	6.6µM	n	n	u	u	u
CCO[C@H]1OC(C(=O)N2CCN(Cc3ccccc3)CC2)=C[C@@H](c2ccc(C(F)(F)F)cc2)[C@@H]1CCCO	1.5µM	n	n	u	u	u
